Screening results as filed in PubChem.
A selection: hits, their analogues and other compounds. The true share with any hit is near 2.9%.
SNCA expr inhib = Primary qHTS assay for inhibitors of alpha-synuclein gene (SNCA) expression; HEK-293 SNCA-luciferase knock-in, luminescence, 24 h; Potency, µM (series often up to 57.2 µM), without a hit: at the highest dose activity change, negative = inhibition, most hits filed as inhibitors; 0.17% of 140,000 active;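 also: potency is read from the fitted curve at half-maximal effect; plate controls were DMSO cells for no effect and cell-free wells for full effect; nearly all actives have a fitted effect of over 45% in size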
KDM5B inhibitor = Primary screen for KDM5B Histone Demethylases FDH-coupled qHTS | Potency, µM (doses to about 57.7 µM), actives largely listed as inhibitors | 2.6% of 220,000 active | Lysine-specific demethylase 5B (Homo sapiens), Q9UGL1 | KDM5B demethylase, FDH-coupled NADH fluorescence (FDH is formaldehyde dehydrogenase); also: potency is read from the fitted curve at half-maximal effect; 0% is about no effect; nearly all actives have a fitted effect of over 70% in size
Target sequence (Q9UGL1 whole entry, looked up): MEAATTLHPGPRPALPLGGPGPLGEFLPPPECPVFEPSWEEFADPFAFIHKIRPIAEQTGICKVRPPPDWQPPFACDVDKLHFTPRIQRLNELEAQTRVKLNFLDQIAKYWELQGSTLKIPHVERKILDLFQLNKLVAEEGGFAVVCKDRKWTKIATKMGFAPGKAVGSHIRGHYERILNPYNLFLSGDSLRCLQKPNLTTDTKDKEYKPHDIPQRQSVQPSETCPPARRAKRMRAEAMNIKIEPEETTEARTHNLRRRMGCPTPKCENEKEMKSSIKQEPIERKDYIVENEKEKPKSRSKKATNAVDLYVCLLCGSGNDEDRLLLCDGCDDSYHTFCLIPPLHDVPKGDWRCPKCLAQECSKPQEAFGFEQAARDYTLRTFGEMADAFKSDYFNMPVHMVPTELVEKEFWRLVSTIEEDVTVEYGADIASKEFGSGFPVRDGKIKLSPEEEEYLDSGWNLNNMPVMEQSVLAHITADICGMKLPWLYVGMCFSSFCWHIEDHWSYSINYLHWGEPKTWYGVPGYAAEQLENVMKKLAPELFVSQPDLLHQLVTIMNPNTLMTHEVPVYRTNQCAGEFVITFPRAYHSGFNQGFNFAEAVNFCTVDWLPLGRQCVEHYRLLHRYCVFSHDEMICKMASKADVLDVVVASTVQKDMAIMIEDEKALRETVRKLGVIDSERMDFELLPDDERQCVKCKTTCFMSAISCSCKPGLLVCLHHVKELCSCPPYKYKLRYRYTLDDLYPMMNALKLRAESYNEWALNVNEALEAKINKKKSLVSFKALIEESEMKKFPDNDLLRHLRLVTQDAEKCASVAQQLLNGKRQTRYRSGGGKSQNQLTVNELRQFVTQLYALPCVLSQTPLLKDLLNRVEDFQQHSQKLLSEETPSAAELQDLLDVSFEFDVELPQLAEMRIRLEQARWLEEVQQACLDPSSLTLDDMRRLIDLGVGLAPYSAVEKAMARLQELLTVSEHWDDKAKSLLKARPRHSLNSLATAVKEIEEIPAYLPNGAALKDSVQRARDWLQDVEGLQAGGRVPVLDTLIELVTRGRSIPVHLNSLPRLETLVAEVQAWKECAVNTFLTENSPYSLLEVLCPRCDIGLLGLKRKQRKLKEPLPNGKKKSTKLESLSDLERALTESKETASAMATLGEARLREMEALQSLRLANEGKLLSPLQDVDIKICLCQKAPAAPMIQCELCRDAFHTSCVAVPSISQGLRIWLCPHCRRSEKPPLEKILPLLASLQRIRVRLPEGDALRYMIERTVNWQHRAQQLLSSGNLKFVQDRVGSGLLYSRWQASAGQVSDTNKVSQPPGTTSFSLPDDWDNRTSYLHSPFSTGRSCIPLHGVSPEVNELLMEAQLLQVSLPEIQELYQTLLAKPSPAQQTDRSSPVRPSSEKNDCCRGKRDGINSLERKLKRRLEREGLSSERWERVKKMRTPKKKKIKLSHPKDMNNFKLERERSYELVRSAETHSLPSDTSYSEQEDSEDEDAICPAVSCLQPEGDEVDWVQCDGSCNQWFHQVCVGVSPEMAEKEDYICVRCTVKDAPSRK
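qHTS format, multiple compound concentrations. Buffer 50 mM HEPES pH 7.5/0.01% Tween-20; 200 nM KDM5BΔAP final; 10 min compound preincubation; substrate-mix levels 12.5 µM peptide, 25 µM α-KG, 0.25 mM NAD⁺; 30 min RT; ΔRFU.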
IP6K1 inhibitor = Primary qHTS assay for small molecule inhibitors of Inositol hexaphosphate kinase 1 (IP6K1); 0.81% of 140,000 active; IP6K1 kinase, ADP-Glo luminescence, 2 h; hits give low values; activity change, % (series mostly up to about 58 µM); Inositol hexakisphosphate kinase 1 (Homo sapiens), Q92551; in the data active = activity change below about -25%; also: % is scaled to controls: 0 for no effect and ±100 for the full control effect
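ADP-Glo luminescence measures ADP made by human IP6K1 during a 2 h RT reaction with ATP/IP6 (mix at 1.3 mM/130 uM); top library doses 57.5 and 19.1 uM final.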
HEK293 viab = GF-AFC viability counterscreen for inhibitors of alpha-synuclein gene (SNCA) expression; HEK-293-SNCA-luc viability, GF-AFC fluorescence, 24 h; 0.12% of 150,000 active; Potency, µM (titrated, usually from 57.1 µM), without a hit: at the top dose activity change, negative = cytotoxicity, actives largely listed as cytotoxic;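 also: potency is read from the fitted curve at half-maximal effect; 0% = DMSO-treated cells and -100% = medium-only wells without cells; nearly all actives have a fitted effect of over 30% in size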
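HEK-293-SNCA-luc cells (1500/well) plated 24 h, then exposed 24 h to a dilution series; GF-AFC added 30 min at 37C, fluorescence 405/540 nm; normalised to medium-only and DMSO wells, Hill fit.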
The depositor's hits bear a star; i = inactive; ? = inconclusive; / = not tested or not shown; [ ] = remark or other dose. Unless noted, calls follow the shape of the dose curve; as a rule, active = well fitted curve in the direction sought with a large enough effect; inconclusive = small, poorly fitted or top-dose-only effect, or another doubt; inactive = no such curve, though single readings can be large; an effect the other way counts as inactive or inconclusive.

SMILES	SNCA expr inhib	KDM5B inhibitor	IP6K1 inhibitor	HEK293 viab
Cn1c(C(=O)N2CCNC(=O)C2)cc2ccccc21	/	i	/	/
COCc1ccc2c(c1)c(OC(C)(C)C(=O)NCCCn1ccnc1)nn2Cc1cccc(OC)c1	12%	22µM*	16	2%
COc1ccc(C(=O)Nc2ccc(-c3nnc4n3CCCC4)cc2)cn1	17%	i	-6	9%
CC(=O)N1CCN(c2nc(-c3c(C)noc3C)cc3c2cc(-c2ccccc2)n3C)CC1	-1%[87.6 µM]	40µM*	-2	3%[87.6 µM]
NC(=O)CN1CCC(C(=O)NCc2cn3cccnc3n2)CC1	-21%	28µM*	21	0%
COc1cccc(-c2ccc(C(=O)O)cc2)c1	42%[87.6 µM]	112µM*	-20	-4%[87.6 µM]
COc1ccc(-c2nc3c(c(=O)[nH]2)CCN(C(=O)Nc2ccc(C)cc2C)C3)cc1	-6%	25µM*	15	-9%
CN(C)c1ccc(-c2nnnn2[C@H]2CO[C@H]3[C@@H]2OC[C@H]3OC(=O)Nc2cccc(C#N)c2)cc1	4%	35µM*	25	-1%
COCc1cn(C[C@H]2C[C@@H](NCc3cccnc3)[C@H](O)[C@@H]2O)nn1	?	35µM*	5	-3%[87.6 µM]
Cc1noc(C)c1C(=O)N[C@@H]1CN(c2ncccn2)C[C@H]1CN(C)C	-11%	32µM*	14	-8%
COc1cccc(-c2ncc3c(n2)OCCN(Cc2ccc(F)cc2F)C3=O)c1F	87%[87.6 µM]	?	11	-6%[87.6 µM]
O=C(COc1ccc(F)cc1)NCC1Cn2cccc2CN1Cc1ccccc1 (centres undefined)	0%	25µM*	-1	-4%
O=c1cc(-c2ccncc2)oc2c(-c3cccc(CO)c3)nccc12	-7%[87.6 µM]	35µM*	-11	1%[87.6 µM]
c1cncc(CN2CCC[C@H]2c2nc(-c3ccnc(N4CCCC4)c3)no2)c1	13%[87.6 µM]	35µM*	9	1%[87.6 µM]
COc1ccccc1NC(=O)CSc1nncn1CCc1cccs1	/	i	/	/
NS(=O)(=O)c1ccc(NC(=O)Cn2cnc3cc(Cl)ccc3c2=O)cc1	/	i	/	/
COc1cccc(-c2ccc3c(n2)CN(Cc2ccc(F)cc2)C(=O)CO3)c1	-11%[87.6 µM]	i	1	-23%[87.6 µM]
O=C(NC1CCN(c2cc(-c3cccs3)[nH]n2)C1)c1cccc(OC(F)(F)F)c1 (centres undefined)	-24%	5µM*	4	-1%
COCCN1C(=O)c2cccn2CC1CNC(=O)c1[nH]nc2c1COc1ccccc1-2 (centres undefined)	-19%	28µM*	3	-3%
CN1CC(=O)N(c2ccccc2F)Cc2c(NCC(C)(C)C)ncnc21	-2%	i	-14	-3%
COc1ccc(C(=O)NC(C)c2nncn2C)cc1OC1CCN(C(C)=O)CC1 (centres undefined)	-23%	i	-9	-1%
Cc1ccc(-c2noc([C@@H]3C[C@@H](O)CN3Cc3ncc[nH]3)n2)cc1F	200%[87.6 µM]	i	16	-7%[87.6 µM]
Cc1ccc(C)c([S+](=O)([O-])c2nnn3c2nc(NC2CC2)c2ccccc23)c1	5%	79µM*	2	-20%
O=C(O)c1ccc(CN2C[C@@H](F)[C@@H](OCc3nc4ncccc4[nH]3)C2)cc1	-8%[87.6 µM]	i	-4	3%[87.6 µM]
Cc1nn(-c2ccc(F)cc2)c(C)c1CNC(=O)C1NCCc2[nH]cnc21 (centres undefined)	8%	13µM*	0	1%
SMILES	SNCA expr inhib	KDM5B inhibitor	IP6K1 inhibitor	HEK293 viab
O=C(NCCC1=CCCCC1)c1noc(-c2ccc[nH]c2=O)n1	?	32µM*	-2	-4%
COc1ccc(Cl)cc1-c1ccc2c(c1)C(=O)N1CCN(C(=O)c3ccc(N(C)C)cc3)C[C@@H]1C(=O)N2	?	32µM*	0	?
CN(Cc1ccccc1)C(=O)c1ccc(-c2ccsc2)cc1	/	i	/	/
CCSc1ncc(Cl)c(C(=O)Nc2ccc(S(=O)(=O)N(C)c3ccccc3)cc2)n1	?	?	-12	22%
CN(C)Cc1ccc(-c2cc3c(ccn3C)c(C(=O)NCc3cccnc3)n2)cc1	5%[87.6 µM]	i	4	-24%[87.6 µM]
C=C(C)COc1ccc2c(=O)c(Oc3ccccc3Br)c(C)oc2c1	/	i	/	/
CCOc1ccc(NC(=O)CCC2CCCN(S(=O)(=O)c3cccc(F)c3)C2)cc1 (centres undefined)	-2%	/	19	-25%
CC(Oc1ccccc1)C(=O)N1CCC(Cc2nncn2C(C)C)CC1 (centres undefined)	-9%	i	17	3%
C#CCNC(=O)c1cc(-c2ccc(Cl)cc2)nc2c1cnn2C	-3%[87.6 µM]	/	-8	-10%[87.6 µM]
O=C(NCCN1CCCCC1)c1ccc(N2CC3CC(C2)[C@H]2CCCC(=O)N2C3)nc1 (some centres undefined)	1%	i	16	13%
COCCN1CCOc2nc(-c3ccc(F)c(Cl)c3)ncc2C1=O	-14%[87.6 µM]	i	4	5%[87.6 µM]
CN(Cc1ccccc1)C(=O)C[C@@H]1c2nc(NC(=O)c3ccc(F)cc3)sc2C[C@@H]2[C@](C)(CO)[C@H](O)CC[C@]21C	-28%	35µM*	6	-29%
O=C(N[C@H]1CO[C@H]2[C@@H]1OC[C@@H]2Nc1nccc(-c2ccco2)n1)c1ccco1	4%[87.6 µM]	40µM*	14	2%[87.6 µM]
COc1ccc(OCC2(C)COc3ccc(C(=O)N4CCN(C)C(=O)C4)cc3N2)cc1 (centres undefined)	4%[87.6 µM]	i	-8	9%[87.6 µM]
C#CCNC(=O)c1cn2cc(-c3cccc(C(F)(F)F)c3)sc2n1	-4%	/	15	-17%
O=C(O)c1ccc(CN2Cc3[nH]cnc3C[C@H]2c2nc(-c3ccc(F)cc3)no2)cc1	36%[87.6 µM]	?	12	12%[87.6 µM]
CC(=O)N1CCC(N2C[C@H](O)C[C@H]2c2nc(CS(=O)(=O)c3ccc(C)cc3)no2)CC1	2%	i	-12	-9%
CC(C)(Oc1nn(CC2CCOCC2)c2ccccc12)C(=O)NCc1ccncc1	-2%[87.6 µM]	i	-6	0%[87.6 µM]
COc1ccc(-c2nc3cnccn3c2NCCC(=O)N2CCCC(C)C2)cc1 (centres undefined)	21%	28µM*	-3	?
Cc1ccc(-c2c(C(=O)CCl)n(CCCO)c3ncnc(N)c23)cc1	/	/	11	24µM*
Cc1ccccc1-c1nc2cnccn2c1NCCC(=O)NCc1ccco1	-5%	32µM*	-5	?
Cc1ccc(-n2ncc3c(N4CCCCCC4)ncnc32)cc1Cl	9%	i	10	2%
COc1ccc(-c2cc3c(=O)n(CCNC(=O)c4cccc(OC)c4OC)ccn3n2)cc1	-3%	25µM*	-5	-20%
COC(=O)C(C)Sc1nc(C)c2cc(C)ccc2n1 (centres undefined)	/	i	/	/
CCc1nc(C)cc(-c2cc(OC)c(OC)c(OC)c2)n1	17%	25µM*	34	-3%
